The values below come from the supplement of paper PMC11402862.

The experiment concerns PPARgamma LBD (GAL4 fusion). The experiment is described as follows: luciferase reporter transactivation, fold of solvent control; higher = stronger receptor activation. The note with it: HEK293T, exposure time: 24 h. On the procedure:
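HEK293T cells were transiently transfected with a GAL4-DBD fused to the ligand-binding domain of a human nuclear receptor (PPARα, PPARγ, PPARδ, FXR, LXRα, PXR, RARα or CAR), the GAL4-(UAS)5-TK firefly luciferase reporter and a Renilla luciferase normalisation plasmid. Cells were exposed to compound for 24 h in 0.5% DMSO. Firefly/Renilla luciferase was expressed as fold of the solvent control (=1). Values are the mean of 2-3 biological replicates; receptor agonists were used as positive controls.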
(Reporter assays use an easily measured gene product as a stand-in for the process of interest.)

Compound `O=S(=O)(O)CCC(F)(F)C(F)(F)C(F)(F)C(F)(F)C(F)(F)C(F)(F)F` [6:2 fluorotelomer sulfonic acid] yielded a luciferase reporter transactivation (concentration: 1 µM) of 1.45; a luciferase reporter transactivation (concentration: 5 µM) of 1.66; a luciferase reporter transactivation (concentration: 10 µM) of 1.6; a luciferase reporter transactivation (concentration: 25 µM) of 1.57; a luciferase reporter transactivation (concentration: 50 µM) of 1.9; a luciferase reporter transactivation (concentration: 100 µM) of 2.81.

With `O=C(O)C(F)(F)C(F)(F)C(F)(F)C(F)(F)F` [perfluoropentanoic acid], the luciferase reporter transactivation by setting is: (concentration: 1 µM) 1.01; (concentration: 5 µM) 1.01; (concentration: 10 µM) 0.918; (concentration: 25 µM) 0.953; (concentration: 50 µM) 0.925; (concentration: 100 µM) 0.858. Further, the luciferase reporter transactivation by setting is: (concentration: 250 µM) 0.947; (concentration: 500 µM) 1.11.

The compound `O=S(=O)(O)CCC(F)(F)C(F)(F)C(F)(F)C(F)(F)C(F)(F)C(F)(F)C(F)(F)C(F)(F)F` [8:2 fluorotelomer sulfonic acid] had a luciferase reporter transactivation (concentration: 1 µM) of 0.851; a luciferase reporter transactivation (concentration: 5 µM) of 0.861; a luciferase reporter transactivation (concentration: 10 µM) of 0.922; a luciferase reporter transactivation (concentration: 25 µM) of 0.905; a luciferase reporter transactivation (concentration: 50 µM) of 1.04; a luciferase reporter transactivation (concentration: 100 µM) of 1.31. Moreover, the luciferase reporter transactivation (concentration: 250 µM) is 1.04 and the luciferase reporter transactivation (concentration: 500 µM) was found to be 0.846.

Turning to `OCCC(F)(F)C(F)(F)C(F)(F)C(F)(F)C(F)(F)C(F)(F)F` [6:2 fluorotelomer alcohol], the luciferase reporter transactivation was determined as 1.1 (concentration: 1 µM); 1 (concentration: 5 µM); 0.973 (concentration: 10 µM); 1.1 (concentration: 25 µM); 1.09 (concentration: 50 µM); 0.563 (concentration: 100 µM). The compound further yielded a luciferase reporter transactivation (concentration: 250 µM) of 1.25 and a luciferase reporter transactivation (concentration: 500 µM) of 1.1.

Consider `Cc1c(C)c2c(c(C)c1O)CCC(C)(COc1ccc(CC3SC(=O)NC3=O)cc1)O2` (stereo unspecified) [troglitazone], for which the luciferase reporter transactivation (concentration: 10 µM) worked out at 27.7.
